Pf Dd2 inh: Plasmodium falciparum Dd2 growth inhibition; P. falciparum Dd2 growth, SYBR Green, 72 h; Potency, µM (titrated, usually from 28.9 µM), most hits filed as inhibitors; 4.3% of 120,000 active; AID 1347417; active = well fitted inhibition curve with a large enough effect; note: nearly all actives have a fitted effect of over 65% in size
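Readout: SYBR Green fluorescence, 485 nm excitation, 535 nm emission, after ~16 h lysis at 37C. Before that, Dd2-infected red cells (2.5% hematocrit) grew 72 h with compound, 29 uM top final concentration.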
Each line names hits and unclear results; the compound was inactive in the other large screens. This is one part of a sample in which hits are shown more often than they occur.

CNC(C)c1ccccc1 (stereo not given)	none
Cc1noc(C)c1S(=O)(=O)N1CCC(Cc2nc(-c3ccncc3)n[nH]2)C1 (stereo not given)	none
O=C(c1ccncc1)N1CCCC(CCc2ccc(F)cc2)C1 (stereo not given)	none
O=C(Cc1ccc(F)cc1)N1CCC(c2nn(Cc3ccccc3)c(=O)[nH]2)CC1	none
Cc1ccc(/C=C/c2onc(C)c2S(=O)(=O)N2CCC(C(=O)N3CCN(c4cc(C)ccc4C)CC3)CC2)cc1	Pf Dd2 inh 8.91µM
CN(Cc1ccccc1)Cc1cc(C[C@@H]2CC[C@H](O)[C@@H](CN)O2)no1	none
CC[C@H]1CN(C(=O)C(C)(C)C)CC[C@H]1CC(=O)O	none
COCCN1CCCN(C(=O)C2CCC2)c2ccccc21	none
O=C(COc1ccccc1)NC[C@H]1O[C@H](Cc2cc(-c3ccccc3)on2)CC[C@@H]1O	none
O=C(C1CC1)N1CCCN(Cc2ccc3c(c2)OCO3)c2ccccc21	Pf Dd2 inh 8.9µM
O=C(Nc1ccc2nnc(-c3ccc(C(=O)N4CCSCC4)cc3)n2c1)C1CCC1	Pf Dd2 inh 2.2µM
COc1cccc(CNC(=O)Cn2c(N3CCc4ccccc4C3)nc(C)cc2=O)c1	none
Cc1cn2nnc(C(=O)NCC3CC3)c2c(=O)[nH]1	none
Cc1ccc(CCNC(=O)CN(c2ccc(C)cc2)S(=O)(=O)c2c(C)noc2C)cc1	none
O=C(N[C@@H]1CN(C(=O)Cn2c(=O)oc3ccccc32)CC[C@@H]1CO)C1CC1	none
O=S(=O)(N[C@H]1[C@H](O)[C@H](O)C[C@@H]1c1ccc(C(F)(F)F)nc1)c1ccc(Cl)cc1	none
COc1ccccc1CC(=O)N[C@@H]1CN(C2CCOCC2)C[C@H]1CN(C)C	none
O=C(CC[C@H]1NC(=O)c2ccccc2NC1=O)NCCc1ccccn1	none
COC(=O)CC(=O)CSc1nc2cc(C(=O)NCC(C)C)ccc2c(=O)n1CCc1ccccc1	Pf Dd2 inh 11µM
Cc1ccc(CNC(=O)C2CCN(C(=O)c3nnn4cc(C)[nH]c(=O)c34)CC2)cc1	none
O=C(c1ccc(Cl)cc1)N1CC(c2nnc(-c3ccncc3)o2)C2(CCOCC2)C1 (stereo not given)	none
CN(C)c1ccc(NC(=O)CN2C(=O)c3ccccc3Sc3ccc(C(=O)N4CCCC4)cc32)cc1	Pf Dd2 inh 10µM
NC(=O)c1ccc(-c2cccc3c2CCNC3)s1	none
CCN(CC)C[C@H]1O[C@H](Cc2cc(-c3ccc(F)cc3)on2)CC[C@@H]1O	Pf Dd2 inh 7.08µM
CCOc1ccc2oc(=O)cc(CN3CCN(C(=O)c4ccc(OC)c(OC)c4)CC3)c2c1	none
Cc1c(CCNC(=O)c2ccc(Br)o2)sc2nc(-c3ccc(Cl)cc3)nn12	none
Cc1cnc(C(=O)NC2C[C@H]3CC[C@@H](C2)N3C(=O)CCC2CCCC2)cn1 (stereo not given in full)	none
CN(C)C(=O)c1ccc(-c2ccc3ncn(-c4ccc(F)cc4F)c(=O)c3n2)cc1	none
Cc1cccc(NC(=O)C(=O)NCC(c2ccc3c(c2)OCO3)N2CCN(C)CC2)c1C (stereo not given)	none
C[C@H](C(=O)N(C)CCC#N)C1CC[C@@]2(C)Cc3sc(NC(=O)c4cccn4C)nc3[C@@H](C)[C@@H]2[C@H]1O (stereo not given in full)	none
COc1ccc(C(=O)Nc2ccc(-c3nnc4n3CCCCC4)cc2)cc1OC	none
Cc1cccc(O[C@H]2COCCN(Cc3cnn(C)c3)C2)n1	none
Cn1nnnc1SCCCNCc1cc(Br)ccc1OCc1ccccc1	Pf Dd2 inh 11µM
c1cc2nnc(C3CC3)n2nc1N1CCCC1	none
O=C1NCCCCCCN(Cc2ccncc2)[C@@H]2CN(S(=O)(=O)c3ccccc3)CC[C@H]12	Pf Dd2 inh 10µM
Cn1nccc1C(=O)N1CCC(Nc2cccnc2)C1 (stereo not given)	none
COc1ccc(-c2cc(C(=O)NCc3ccc(C)cc3)c3cc(C(C)C)ccc3n2)cc1	none
Cc1cc(Cl)ccc1-c1ccccc1C=O	none
COCC(=O)N1CC[C@@H](CC(=O)O)[C@@H](CCN2CCN(c3ccc(F)cc3)CC2)C1	none
COc1ccc(CN[C@H](C)c2onc(C)c2C(=O)O)cc1	none
Cn1nc(-c2ccc3ccccc3c2)cc1[C@H]1CN2CC[C@H]1C[C@@H]2CNC(=O)Nc1ccccc1	none
Cn1cccc1CN1CCC2(C1)NC(=O)c1ccccc1CO2 (stereo not given)	none
Cn1nnnc1SCCCNCc1cc(Br)ccc1OCc1ccccc1F	Pf Dd2 inh 7.9µM
Cc1ccc(-c2cccc(CN)c2)c(C)c1	Pf Dd2 inh 14.1µM
Cc1c(-c2ccc(Br)cc2)c(=O)oc2ccc(OC(=O)N3CCOCC3)cc12	none
CC(C)NC(=O)OC[C@H]1C[C@@H]2CCN1C[C@@H]2c1cc(-c2ccc3ccccc3c2)nn1C	none
COc1ccc(C(=O)Nc2ccnn2C2CCN(c3nccc(N)n3)CC2)cc1	none
COc1cccc(CNCCSc2nnnn2C)c1OCc1ccc(F)cc1	none
COc1cccc(CNC(=O)C2CCCN(c3cnn(Cc4ccccc4)c(=O)c3)C2)c1 (stereo not given)	none
Cc1ccc(CNS(=O)(=O)c2c(C(=O)N3CCC(C)CC3)c(C)n(C)c2C)cc1	none
O=C([C@@H]1C[C@H](Oc2cccnc2)CN1C(=O)COc1ccccc1)N1CCCC1	none
O=C(NC1CCCC1)N1CCC(c2noc(C3CC3)n2)C1 (stereo not given)	none
Cc1cn2nnc(C(=O)N3CCC(C(=O)NCc4cccc(Cl)c4)CC3)c2c(=O)[nH]1	Pf Dd2 inh 4.47µM
COc1ccc([S+](=O)([O-])N2CCC(N3CCOCC3=O)CC2)cc1	none
COc1ccc(CNC(=O)Cn2c(N3CCc4ccccc4C3)nc(C)cc2=O)cc1	Pf Dd2 inh 8.9µM
CCn1ccc(C(=O)N2C[C@@H](Oc3cccnc3)C[C@H]2C(=O)N2CCOCC2)n1	none
O=C(NCc1ccc(F)cc1)c1csc(N2CCN(c3ccccc3F)CC2)n1	none
COC[C@@H]1CN(Cc2ccc(OC)c(OC)c2)C[C@H]1c1ccncc1	none
CC(=O)N1CCN(C(=O)c2cccnc2)C[C@H]1C(=O)N[C@@H](CC1CCCCC1)C(N)=O	none
O=C1NCCCCCCN(Cc2ccncc2)[C@@H]2CN(S(=O)(=O)c3cccnc3)CC[C@H]12	none
CCN1CCCCC12Cc1ccccc1CN(C(=O)CCC(=O)O)C2 (stereo not given)	none
CN(CC1(C)CCOCC1)C(=O)c1c(F)cccc1Cl	none
CCn1cc(-c2ccc(Cl)cc2)cc1C(=O)NCCN1CCOCC1	none
COCCn1c(=O)n([C@H]2CCCN(S(=O)(=O)c3cn(C)cn3)C2)c2ncccc21	none
CCCn1cnc2c1CN(S(=O)(=O)c1cccc(C(F)(F)F)c1)[C@H](C(=O)OC)C2	none
Cc1oc(-c2cccc(C(F)(F)F)c2)nc1CN1CCCC(CO)C1 (stereo not given)	Pf Dd2 inh 11µM
Cc1ccc(-c2cc(C(=O)N3CCC(Cc4nncn4CC4CC4)CC3)c3ccccc3n2)cc1C	Pf Dd2 inh 2.8µM
CCOc1cccc(CNC(=O)CN2CC3CC(C2)[C@H]2CCCC(=O)N2C3)c1 (stereo not given in full)	none
COc1ccc(-c2cc([C@H]3CN4CC[C@H]3C[C@@H]4CNC(=O)Nc3ccccc3)n(C)n2)cc1OC	Pf Dd2 inh 5.62µM
CN1CCN(C(=O)CC[C@H]2CNC(=O)[C@@H]3[C@@H](CCN3C3CCOCC3)N2C)CC1	none
CCN1CCN(C(=O)c2ccc(-c3nnc4ccc(NC(=O)C5CC5)cn34)cc2)CC1	Pf Dd2 inh 0.45µM
O=C1NCCCCCCN(Cc2ccncc2)[C@@H]2CN(Cc3ccccn3)CC[C@@H]12	none
COc1ccc(CN2CCC3(CC2)CC(O)CCO3)cc1 (stereo not given)	none
Cc1ccc(/C=C/c2onc(C)c2S(=O)(=O)N2CCC(C(=O)Nc3cc(C)ccc3C)CC2)cc1	none
CN1C(=O)Cc2cc(S(=O)(=O)N3CCN(c4ccc(Cl)cc4)CC3)ccc21	none
CCN1CCC(N2CC[C@@H]3C(=O)NCCCCCCN(Cc4ccncc4)[C@@H]3C2)CC1	none
Cc1ccc(NC(=O)C2CCN(c3cn[nH]c(=O)c3)C2)cc1 (stereo not given)	none
